{
  "source": "PubChem BioAssay (NCATS)",
  "note": "Records with an inconclusive call do not appear. The source made the active and inactive calls. Calls follow the shape of the dose curve; as a rule, active = well fitted cell-killing curve with a large enough effect; inconclusive = small, poorly fitted or top-dose-only effect, or effect the other way; inactive = no such curve, though single readings can be large or run the other way. Where a SMILES comes first, the peptide text is derived from it. Bridges are numbered along the chain shown (N, C = ends). [ ]: non-standard residue; d: D form. The star is where a group is joined. ξ: configuration not given here. d(aThr) = C[C@@H](O)[C@@H](N)C(=O)O; ξThr(3R) = C[C@@H](O)C(N)C(=O)O; pGlu = O=C1CC[C@@H](C(=O)O)N1; X3 = CC[C@@H](C)CCCCC(=O)*; dDab = NCC[C@@H](N)C(=O)O",
  "data": [
    {"assay": "qHTS assay to identify small molecule inhibitors of chordoma cells - UCH-1 (AID 1259355); also: nearly all actives have a fitted effect of over 55% in size; also: potency is read from the fitted curve at half-maximal effect; as to activity, negative = inhibition: % is scaled to controls: 0 for no effect and ±100 for the full control effect", "conditions": "UCH-1 chordoma viability, CellTiter-Glo, 48 h, combination, with auranofin plus four topoisomerase inhibitors; series mostly up to 46.1 µM; activity, negative = inhibition: at the top concentration", "excerpt": "NIH Chemical Genomics Center [NCGC]\nChordoma is a rare and slow growing tumor that can occur anywhere along the spine, from the base of the skull to the tailbone. Current treatment options for chordoma is surgery and radiation therapy for those who are not candidates for surgery. But chordomas tend to return in the same location or surrounding areas of the original tumor after surgery and/or radiation. Chemotherapy can slow down the progression of the tumor. As chordoma is slow growing, the general cytotoxic agents that kill fast growing cells are ineffective, and some patients have been reported to respond to molecularly targeted drugs.\nNCATS Pharmaceutical Collection (NPC) containing approximately 3000 clinically approved and investigational drugs were used to screen at 15 concentrations in a chordoma cell lines, UCH-1, to identify small molecule compounds that can inhibit chordoma cell growth.\nNCGC Assay Protocol Summary:\nHuman chordoma cell line UCH-1 was dispensed at 800 per well in 4uL of culture medium into white solid bottom 1536-well plates (Corning Life Sciences, Corning, NY) using a Multidrop Combi (Thermo Scientific, Waltham, MA) dispenser. The assay plates were incubated at 37 C and 5% CO2 for an overnight, and then 23nL of compounds dissolved in DMSO and positive control were transferred using a Pintool station (Wako, San Diego, CA). Compound treatment was followed by the addition of 1uL of the combination compounds (1uM Auranofin, 500nM each of Camptothecin, Doxorubicin, Rubitecan, and Topotecan) and assay medium to each well of the assay plates using Flying Reagent Dispenser (FRD, Aurora Discovery, San Diego, CA). The assay plates were incubated at 37 C and 5% CO2 for 48hr. Then 5uL of CellTiter-Glo reagent (Promega Corporation, Madison, WI) was added to each well of the assay plates using FRD. After 30min incubation at room temperature, the luminescence signal was quantified using a ViewLux plate reader (PerkinElmer, Shelton, CT).", "values": [
      {"molecule": "COc1ccc([C@@H]2CC(=O)c3c(O)cc(O[C@@H]4O[C@H](CO[C@@H]5O[C@@H](C)[C@H](O)[C@@H](O)[C@H]5O)[C@@H](O)[C@H](O)[C@H]4O)cc3O2)cc1O", "activity, negative = inhibition": "4.95% [at 20.6 µM] (inactive)"},
      {"molecule": "O=C(NNCNNC(=O)c1ccncc1)c1ccncc1", "activity, negative = inhibition": "-0.934% (inactive)"},
      {"molecule": "CC[C@H](C)[C@H](NC(=O)[C@H](Cc1ccccc1)NC(=O)[C@H](C)NC(=O)[C@H](CC(=O)O)NC(=O)[C@H](CCCCN)NC(=O)[C@H](CO)NC(=O)[C@@H]1CCCN1C(=O)[C@@H]1CCC(=O)N1)C(=O)NCC(=O)N[C@@H](CC(C)C)C(=O)N[C@@H](CCSC)C(N)=O", "note": "([pGlu]PSKDAFIGLM-NH2)", "activity, negative = inhibition": "-8.65% (inactive)"},
      {"molecule": "CC[C@H](C)[C@@H]1NC(=O)[C@H](Cc2ccc(O)cc2)NC(=O)[C@@H](N)CSSC[C@@H](C(=O)N2CCC[C@H]2C(=O)N[C@@H](CC(C)C)C(=O)NCC(N)=O)NC(=O)[C@H](CC(N)=O)NC(=O)[C@H](CCC(N)=O)NC1=O", "activity, negative = inhibition": "-7.31% (inactive)"},
      {"molecule": "[O]=[Bi][O][Bi]=[O]", "activity, negative = inhibition": "-15.1% (inactive)"},
      {"molecule": "CC1=CCC2CC1C2(C)C", "note": "(stereo not given)", "activity, negative = inhibition": "8.6% (inactive)"},
      {"molecule": "CC[C@@H](C)CCCCC(=O)N[C@H](CCN)C(=O)N[C@@H](C(=O)N[C@H](CCN)C(=O)N[C@@H]1CCNC(=O)C([C@@H](C)O)NC(=O)[C@@H](CCN)NC(=O)[C@@H](CCN)NC(=O)[C@@H](CC(C)C)NC(=O)[C@@H](Cc2ccccc2)NC(=O)[C@@H](CCN)NC1=O)[C@@H](C)O", "note": "(stereo partly drawn) (X3-[dDab][d(aThr)][dDab][dDab][dDab][dF][dL][dDab][dDab][ξThr(3R)]; lactam 4-C)", "activity, negative = inhibition": "-11% (inactive)"},
      {"molecule": "OC[C@H]1O[C@@](CO)(O[C@H]2O[C@H](CO)[C@@H](O)[C@H](O)[C@H]2O)[C@@H](O)[C@@H]1O", "activity, negative = inhibition": "0.107% (inactive)"},
      {"molecule": "C=CC1=C(C(=O)O)N2C(=O)[C@@H](NC(=O)/C(=N/OCC(=O)O)c3csc(N)n3)[C@H]2SC1", "note": "(stereo in doubt)", "activity, negative = inhibition": "-5.32% [at 20.6 µM] (inactive)"},
      {"molecule": "O=C(O)c1ccc(OCCn2ccnc2)cc1", "activity, negative = inhibition": "-9.13% (inactive)"},
      {"molecule": "C[C@H](NCCc1ccc(O)cc1)[C@H](O)c1ccc(O)cc1", "activity, negative = inhibition": "-7.59% (inactive)"},
      {"molecule": "CC[C@H]1OC(=O)C[C@@H](O)[C@H](C)[C@@H](O[C@@H]2O[C@H](C)[C@@H](O[C@H]3C[C@@](C)(O)[C@@H](O)[C@H](C)O3)[C@H](N(C)C)[C@H]2O)[C@@H](CC=O)C[C@@H](C)C(=O)/C=C/C(C)=C/[C@@H]1CO[C@@H]1O[C@H](C)[C@@H](O)[C@@H](OC)[C@H]1OC", "activity, negative = inhibition": "-18% (inactive)"},
      {"molecule": "OC[C@H]1O[C@@H]2O[C@H]3[C@H](O)[C@@H](O)[C@@H](O[C@H]4[C@H](O)[C@@H](O)[C@@H](O[C@H]5[C@H](O)[C@@H](O)[C@@H](O[C@H]6[C@H](O)[C@@H](O)[C@@H](O[C@H]7[C@H](O)[C@@H](O)[C@@H](O[C@H]1[C@H](O)[C@H]2O)O[C@@H]7CO)O[C@@H]6CO)O[C@@H]5CO)O[C@@H]4CO)O[C@@H]3CO", "activity, negative = inhibition": "-11.1% (inactive)"},
      {"molecule": "CC1=CC(=O)NS(=O)(=O)O1", "activity, negative = inhibition": "-9.24% (inactive)"},
      {"molecule": "CC(=O)OCC1=C(C(=O)O)N2C(=O)[C@@H](NC(=O)Cc3ccccc3)[C@H]2SC1", "activity, negative = inhibition": "-2.49% (inactive)"},
      {"molecule": "Cc1cc(=O)c(C(=O)N[C@@H](C(=O)N[C@@H]2C(=O)N3C(C(=O)O)=C(CSc4nnnn4C)CS[C@H]23)c2ccc(O)cc2)c[nH]1", "activity, negative = inhibition": "-23.1% (inactive)"},
      {"molecule": "CN[C@H](CC(C)C)C(=O)N[C@H]1C(=O)N[C@@H](CC(N)=O)C(=O)N[C@H]2C(=O)N[C@H]3C(=O)N[C@H](C(=O)N[C@@H](C(=O)O)c4cc(O)cc(O)c4-c4cc3ccc4O)[C@H](O)c3ccc(c(Cl)c3)Oc3cc2cc(c3O[C@@H]2O[C@H](CO)[C@@H](O)[C@H](O)[C@H]2O[C@H]2C[C@](C)(N)C(O)[C@H](C)O2)Oc2ccc(cc2Cl)[C@H]1O", "note": "(stereo not given in full)", "activity, negative = inhibition": "9.71% (inactive)"},
      {"molecule": "CC12CCC(C1)C(C)(C)C2=O", "note": "(stereo not given)", "activity, negative = inhibition": "-20.8% (inactive)"},
      {"molecule": "C=C1CC[C@H](O)CC1=C/C=C1\\CCC[C@]2(C)[C@@H]([C@H](C)/C=C/[C@H](C)C(C)C)CC[C@@H]12", "activity, negative = inhibition": "-6.79% (inactive)"},
      {"molecule": "CCN(CC)CCOC[C@H]1O[C@@H](O)[C@H](OCCN(CC)CC)[C@@H](O)[C@@H]1O", "activity, negative = inhibition": "2.14% (inactive)"},
      {"molecule": "CC1(C)S[C@@H]2[C@H](NC(=O)C3(N)CCCCC3)C(=O)N2[C@H]1C(=O)O", "activity, negative = inhibition": "-15% (inactive)"},
      {"molecule": "O=C(O[C@H]1CN2CCC1CC2)N1CCc2ccccc2[C@@H]1c1ccccc1", "activity, negative = inhibition": "-13.4% (inactive)"},
      {"molecule": "CCCCC[C@H](O)/C=C/[C@H]1[C@H](O)CC(=O)[C@@H]1CCCCCCC(=O)O", "activity, negative = inhibition": "-15.2% [at 20.6 µM] (inactive)"},
      {"molecule": "O=C1N=C2SCCN2C(=O)C1Cc1ccc(Cl)cc1", "note": "(stereo not given)", "activity, negative = inhibition": "-8.79% (inactive)"},
      {"molecule": "COC(=O)C(CN)c1c[nH]c2ccc(OC)cc12", "note": "(stereo not given)", "activity, negative = inhibition": "-21.6% (inactive)"},
      {"molecule": "CCCCCCCCCC(=O)NO", "activity, negative = inhibition": "4.81% (inactive)"},
      {"molecule": "CC1(C)[C@H]2CC[C@]1(C)[C@H](O)C2", "activity, negative = inhibition": "-5.68% (inactive)"},
      {"molecule": "CCCCCc1ccc(C)cc1O", "activity, negative = inhibition": "4.7% (inactive)"},
      {"molecule": "C[N@+]12CCCC[C@@H]1CCC(=C(c1cccs1)c1cccs1)C2", "activity, negative = inhibition": "-6.73% (inactive)"},
      {"molecule": "C[Se]CC[C@H](N)C(=O)O", "activity, negative = inhibition": "-4.1% (inactive)"},
      {"molecule": "CCN(CC)CCOc1ccccc1OC", "activity, negative = inhibition": "-16% (inactive)"},
      {"molecule": "COc1ccc2cc([C@H](C)CO)ccc2c1", "activity, negative = inhibition": "-2.36% (inactive)"},
      {"molecule": "CC(C)=CCC/C(C)=C/C=C/C(C)=C/C=C/C(C)=C/C=C/C=C(C)/C=C/C=C(C)/C=C/C=C(\\C)CCC=C(C)C", "activity, negative = inhibition": "-7.68% (inactive)"},
      {"molecule": "Oc1ccc(/C=C/c2cc(O)cc(O)c2)cc1", "activity, negative = inhibition": "-34.6% [at 20.6 µM] (inactive)"},
      {"molecule": "CCN1\\C(=C/C=C/C=C/c2sc3ccccc3[n+]2CC)Sc2ccccc21", "Potency": "14.1 µM (active)"},
      {"molecule": "CCN(CC)C(=O)c1cccnc1", "activity, negative = inhibition": "-8.47% (inactive)"},
      {"molecule": "CC(/C=C/C=C(\\C)C(=O)O[C@@H]1O[C@H](CO[C@@H]2O[C@H](CO)[C@@H](O)[C@H](O)[C@H]2O)[C@@H](O)[C@H](O)[C@H]1O)=C\\C=C\\C=C(C)\\C=C\\C=C(/C)C(=O)O[C@@H]1O[C@H](CO[C@@H]2O[C@H](CO)[C@@H](O)[C@H](O)[C@H]2O)[C@@H](O)[C@H](O)[C@H]1O", "activity, negative = inhibition": "-20% (inactive)"},
      {"molecule": "NC(=O)OCC(O)COc1ccc(Cl)cc1", "note": "(stereo not given)", "activity, negative = inhibition": "-19.1% [at 20.6 µM] (inactive)"},
      {"molecule": "O=C1c2c(O)cccc2[C@H]([C@@H]2O[C@H](CO)[C@@H](O)[C@H](O)[C@H]2O)c2cc(CO)cc(O)c21", "activity, negative = inhibition": "-14.7% (inactive)"},
      {"molecule": "Cn1nnnc1SCC1=C(C(=O)O)N2C(=O)[C@@H](NC(=O)[C@H](O)c3ccccc3)[C@H]2SC1", "activity, negative = inhibition": "-28.7% [at 20.6 µM] (inactive)"}
    ]}
  ]
}
